Laboratory results reported in PubChem BioAssay (NCATS).
Inconclusive results are not listed. Calls of active or inactive are those of the source. The call rests on the fitted dose curve; in most records, active means well fitted curve in the direction sought with a large enough effect; inconclusive means small, poorly fitted or top-dose-only effect, or another doubt; inactive means no such curve, though single readings can be large; an effect the other way counts as inactive or inconclusive.

How the values were obtained:
[1] = test system: UISO; test: qHTS assay to identify novel small-molecules to repurpose for Merkel cell carcinoma treatment (AID 1296009); settings: MCC and control cell lines, CellTiter-Glo viability, 72 h; series mostly up to 46 µM; further: nearly all actives have a fitted effect of over 60% in size; further: potency means the concentration at half of the fitted maximal effect
Method in brief: (§1)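 Cell viability measured by CellTiter-Glo following 72 hr compound treatment at 37 degree celsius, with NPC and MIPE libraries tested in 8- and 11-point concentration series.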

[2] = test system: WaGa; test: as above; settings: MCC and control cell lines, CellTiter-Glo viability, 72 h; series mostly up to 46 µM
Method in brief: as §1

[3] = test system: C33A; test: Primary qHTS to identify gynecologic anti-cancer compounds using libraries of approved drugs and bioactive compounds (AID 1345084); settings: Gynecologic cancer cell panel viability, ATPlite luminescence, 48 h; series mostly up to 57.5 µM; further: nearly all actives have a fitted effect of over 55% in size
Method in brief: (§2)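 Five-point cytotoxicity, 48 h drug exposure at 37 C, 5% CO2, on cells seeded 16 h beforehand. ATP content read by ATPlite luminescence.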

[4] = test system: CASKI; test: as above; settings: Gynecologic cancer cell panel viability, ATPlite luminescence, 48 h; series mostly up to 57.5 µM
Method in brief: as §2

[5] = test system: Es-2; test: as above; settings: Gynecologic cancer cell panel viability, ATPlite luminescence, 48 h; series mostly up to 57.5 µM
Method in brief: as §2

[6] = test system: HeLa; test: as above; settings: Gynecologic cancer cell panel viability, ATPlite luminescence, 48 h; series mostly up to 57.5 µM
Method in brief: as §2

[7] = test system: Hek293T; test: as above; settings: Gynecologic cancer cell panel viability, ATPlite luminescence, 48 h, control line for the selectivity index; series mostly up to 57.5 µM
Method in brief: as §2

[8] = test system: JEG-3; test: as above; settings: Gynecologic cancer cell panel viability, ATPlite luminescence, 48 h; series mostly up to 57.5 µM
Method in brief: as §2

[9] = test system: OV90; test: as above; settings: Gynecologic cancer cell panel viability, ATPlite luminescence, 48 h; series mostly up to 57.5 µM
Method in brief: as §2

[10] = test system: CAOV3; test: as above; settings: Gynecologic cancer cell panel viability, ATPlite luminescence, 48 h; series mostly up to 57.5 µM
Method in brief: as §2

Measured: Potency

CCOC(=O)n1ccn(C)c1=S
not listed: [10]
inactive: all other assays above

COc1c2occc2c(OC)c2c(=O)cc(C)oc12
not listed: [7]
inactive: all other assays above

CCN(CC)CCOC(=O)C(c1ccccc1)C1CCCCC1 (configuration not stated)
not listed: [9] | [10]
inactive: all other assays above

CC(=O)OCC(=O)[C@@]12N=C(C)O[C@@H]1C[C@H]1[C@@H]3CCC4=CC(=O)C=C[C@]4(C)[C@H]3[C@@H](O)C[C@@]12C
not listed: [10]
inactive: all other assays above

CC(C)(C(=O)c1cccnc1)c1cccnc1
not listed: [8]
inactive: all other assays above

Cc1onc(-c2c(Cl)cccc2Cl)c1C(=O)N[C@@H]1C(=O)N2[C@@H]1SC(C)(C)[C@@H]2C(=O)O
not listed: [10]
inactive: all other assays above

Cc1c(N(C)CS(=O)(=O)O)c(=O)n(-c2ccccc2)n1C
not listed: [6] | [7]
inactive: all other assays above

CN1CCC[C@@H]1c1cccnc1
not listed: [10]
inactive: all other assays above

CCCC(=O)Nc1ccc(OCC(O)CNC(C)C)c(C(C)=O)c1 (configuration not stated)
not listed: [10]
inactive: all other assays above

CC(O)(P(=O)(O)O)P(=O)(O)O
not listed: [10]
inactive: all other assays above

OC(CCN1CCCCC1)(c1ccccc1)c1ccccc1
not listed: [10]
inactive: all other assays above

O=C(N/N=C/c1ccccc1O)c1ccncc1
inactive: [3] | [10] | [6] | [7] | [8]
active: [1] 0.75 µM | [2] 2.66 µM

NC(=O)C(=O)N/N=C/c1ccc([N+](=O)[O-])o1
active: [1] 29.9 µM | [2] 15 µM
not listed: [10]
inactive: all other assays above

CN=C(NC#N)NCCSCc1csc(N=C(N)N)n1
not listed: [7]
inactive: all other assays above

C[C@@H](CN(C)C)CN1c2ccccc2Sc2ccccc21
not listed: [9] | [10]
inactive: all other assays above

Cc1nc2n(c(=O)c1CCN1CCC(c3noc4cc(F)ccc34)CC1)CCC[C@H]2O
not listed: [10]
inactive: all other assays above

CCC(C(=O)OCCN(CC)CC)c1ccccc1 (configuration not stated)
not listed: [8]
inactive: all other assays above

CC(C)COC(=O)c1ccc(N)cc1
not listed: [10]
inactive: all other assays above

COc1cc(OC)cc(OC)c1
inactive: all assays above
